According to the supplement of paper PMC12350171:
Counter-ions that a name gives are not always drawn. Unmarked numbers belong to inactive results.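 Rule for the calls: active = AUC significantly below DMSO controls by Student t-fit with adjusted P under 0.01; inactive = not significantly reduced.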

test system: Haemophilus parainfluenzae; assay: growth AUC normalised to DMSO control (fraction of control); higher = less growth inhibition, active = hit call of the paper; conditions: 20 µM
Method in brief: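 Hemin and NAD were added to the medium for Haemophilus parainfluenzae. All pathogens, after two anaerobic passages, were inoculated at a starting OD578 of 0.01 into pre-reduced mGAM plates with 20 μM compound and 1% DMSO under breathable seals, and OD578 was read hourly for 24 h in three biological replicates. AUC of each growth curve was obtained with the trapezoidal rule up to the exponential-to-stationary transition and normalised to DMSO controls from the same plate.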

Row | Compound | growth AUC normalised to DMSO control
1 | CCCc1nc2c(C)cc(-c3nc4ccccc4n3C)cc2n1Cc1ccc(-c2ccccc2C(=O)O)cc1 [Telmisartan] | 1.03
2 | CN1CCC(=C2c3ccccc3CCc3sccc32)CC1 [Pizotifen malate] | 0.936
3 | CC(C)(C)C(=O)OCOC(=O)[C@@H]1N2C(=O)[C@@H](/N=C/N3CCCCCC3)[C@H]2SC1(C)C [Pivmecillinam hydrochloride] | 0.825
4 | CC(C)NCC(O)c1ccc(O)c(O)c1 (single isomer, unassigned; (-)) [(-) Isoproterenol hydrochloride] | 1.03
5 | CC(=O)OCC(=O)[C@@]12OC3(CCCC3)O[C@@H]1C[C@H]1[C@@H]3CCC4=CC(=O)C=C[C@]4(C)[C@@]3(F)[C@@H](O)C[C@@]12C [Amcinonide] | 1.03
6 | CC(C(=O)O)c1cccc(Oc2ccccc2)c1 (configuration not stated) [Fenoprofen calcium salt dihydrate] | 0.945
7 | CNCCCC1c2ccccc2C=Cc2ccccc21 [Protriptyline hydrochloride] | 0.977
